Four molecules from PubChem BioAssay can be followed below.

Assay [1] in a line: yeast TOR pathway RPL19A-GFP modulators, primary screen, cell-based, S. cerevisiae, multiplex flow cytometry (AID 1862; in the data active = percent of DMSO control GFP below about 86%;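 also: lower values mimic rapamycin by blocking the RPL19A rise seen in DMSO cells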). Conditions: S. cerevisiae RPL19A-GFP strain, flow cytometry fluorescence, 3 h; at 10 µM; stronger effect = lower value. On the technique in general: Flow cytometry measures light scatter and fluorescence of single cells or particles in a stream.
Assay [2] can be described thus: modulators of MEP2-GFP levels in yeast, primary screen, S. cerevisiae, multiplex flow cytometry (AID 1867;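 active = GFP response, as percent of the DMSO control, above the screen-wide mean plus 3 SD, about 139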;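 also: median GFP channel fluorescence of barcode-gated MEP2-GFP cells measured by flow cytometry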). Conditions: S. cerevisiae MEP2-GFP strain, 3 h, at 10 µM, stronger effect = higher value.
A short description of assay [3]: modulators of CIT2-GFP expression in yeast, primary screen, S. cerevisiae, GFP fusion, multiplex flow cytometry (AID 1870;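 active = percent response above a set limit, the screen-wide mean plus 3 SD, cut at about 130% in these data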;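 also: barcoded CIT2-GFP strain pooled with four other GFP strains with rapamycin as positive control; median GFP fluorescence per well over plate mean of DMSO wells so 100% = DMSO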). Conditions: 3 h, at 10 µM, stronger effect = higher value.
A short description of assay [4]: modulators of LAP4-GFP expression in yeast, primary screen, S. cerevisiae, multiplex flow cytometry (AID 1873;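 active = GFP signal, as percent of the solvent control, above the screen mean plus 3 SD, about 149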). The settings on record: 3 h, at 10 µM, stronger effect = higher value.
Assay [5] in a line: modulators of AGP1-GFP expression in yeast TOR pathway, primary screen, cell-based, multiplex flow cytometry, S. cerevisiae (AID 1887;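 active = GFP signal above the screen-wide mean plus 3 SD, that is over about 124.5% of the solvent control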;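 also: AGP1-GFP fusion strain of S. cerevisiae within a five-strain barcoded multiplex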). Conditions: 3 h, at 10 µM, stronger effect = higher value.
The nature of assay [6]: inhibitors of CD8+ T cell-vesicle binding, pilot screen, LFA-1/ICAM-1 modulator project, MLPCN validation set, flow cytometry (AID 2523;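 active = response below a set limit, under 55% cells CD8-positive and vesicle-bound, and CD8 cells' 90th-percentile brightness under 279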;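 as to vesicle binding response: mean PE anti-B7-1 fluorescence of CD8+ cells relative to row control; 100% = QL9-loaded vesicles with DMSO vehicle in the same plate row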). The settings on record: 2C mouse CD8+ T cells, at 7 µM, stronger effect = lower value; double positive events: measured here: CD8+/vesicle+ event percentage.
Assay [7] concerns the target Integrin beta-1 (Homo sapiens) + Integrin alpha-4 (Homo sapiens) (UniProt P13612+P05556). In words: inhibition of HUTS-21 binding to VLA-4, pilot screen, VLA-4 allosteric modulator project, U937 cells, HUTS-21 mAb, flow cytometry, validation set (AID 2674;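 active = inhibition above 50%, about 3 SD of the validation set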;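 also: antibody binding induced by the VLA-4 ligand LDV present at three times its Kd; 0% = LDV ligand with antibody and no compound and 100% = antibody without LDV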). Conditions: HUTS-21 LIBS mAb binding, at 6.7 µM, stronger effect = higher value.
Assay [8] in a line: superoxide lowering in aged yeast cells, pilot screen, validation compound set (AID 2706;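 active = superoxide response below 65% of plate, a cut near 3 SD across the whole screen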;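 also: yeast exposed to compound for one week at 30 degrees C before staining; 100% = mean of all compound wells on the same plate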). The settings on record: S. cerevisiae aging, superoxide DHE fluorescence; at 10 µM; stronger effect = lower value.
Assay [9] concerns the target Beta-adrenergic receptor kinase 1 (Homo sapiens) (UniProt P25098). In words: GRK2 binders displacing RNA aptamer, biochemical, validation, human GRK2, bead flow cytometry (AID 488806;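 active = aptamer binding inhibition above 30%, about 3 SD of noise from non-fluorescent compounds; inactive = inhibition at or below 30%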). Conditions: bead-bound GRK2, FAM-aptamer displacement, at 10 µM, stronger effect = higher value.
Assay [10] concerns the target Beta-2 adrenergic receptor (Homo sapiens) (UniProt P07550). In words: beta2AR agonists driving receptor internalization, pilot screen, cell-based, FAP fluorogen, flow cytometry, validation set (AID 504459;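 active = percent response above 42, roughly 3 SD of non-fluorescent test compounds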;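 also: agonist-driven loss of surface beta2AR via internalization measured by FAP dye flow cytometry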). The settings on record: Am2.2-beta2AR cells, FAP surface receptor flow cytometry; at 10 µM; stronger effect = higher value.
Assay [11] has as its target AP-2 complex subunit beta (Homo sapiens) (UniProt P63010). In words: inhibitors of arrestin peptide binding to AP2, pilot screen, biochemical, validation set, GST-AP2 beads, flow cytometry (AID 504541;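 active = inhibition above 54%, about 3 SD of non-fluorescent compounds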;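 also: AP2 carries R879A mutation and is captured from E. coli lysate; bead-bound FITC arrestin peptide fluorescence measuring arrestin peptide binding to AP2; 0% = DMSO wells and 100% = excess unlabeled arrestin peptide control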). The settings on record: FITC arrestin peptide, at 10 µM, stronger effect = higher value.
Assay [12] in a line: yeast V-ATPase proton transport modulators, S. cerevisiae, pHLuorin, HTS validation (AID 504600; in the data active = response above about 15%;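 also: plate controls were DMSO for no effect and reference compound for full effect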). The settings on record: S. cerevisiae pHLuorin cytosolic pH, at 10 µM, stronger effect = higher value.
Assay [13] deals with anti-desmoglein-3 scFv antibody binding to human DSG3. Kind of assay: inhibitors of anti-DSG3 scFv binding to DSG3, pilot screen, biochemical, validation compound set, bead-based, flow cytometry (AID 588368;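 active = binding below the plate cutoff, the plate median minus 3 SD, with a reading above zero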;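 also: signal is the median channel fluorescence of bead-bound GFP antibody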). The settings on record: Protein G beads, DSG3-Fc, scFv-GFP binding, at 10 µM, stronger effect = lower value.
For assay [14], the system named is Botulinum neurotoxin type F light chain protease (Clostridium botulinum). Kind of assay: Botulinum neurotoxin type F light chain protease inhibition, multiplex microsphere flow cytometry, validation set (AID 588459). Conditions: multiplex microsphere protease substrate cleavage assay, at 10 µM, stronger effect = higher value.
Assay [15] concerns the target Botulinum neurotoxin type A (Clostridium botulinum) (UniProt P0DPI0). In words: BoNT/A light chain protease inhibitors, biochemical, multiplex microsphere flow cytometry, validation set (AID 588460). The settings on record: at 10 µM, stronger effect = higher value.
The target in assay [16] is Lethal factor (Bacillus anthracis) (UniProt P15917). Kind of assay: Lethal factor protease inhibitors, Bacillus anthracis, multiplex microsphere cleavage assay, validation set (AID 588461). Conditions: flow cytometry, at 10 µM, stronger effect = higher value.
Assay [17] is described as follows: inhibitors of fungal efflux pumps CDR1, CDR2, MDR1, pilot screen, validation compound set, multiplex, phenotypic (AID 588506;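 active = efflux inhibition above 0.42, the validation set average plus 4 SD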;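 also: Nile Red retained in cells so higher fluorescence means more efflux inhibition; 0 = negative control wells and 1 = enniatin B 25 µM full block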). The settings on record: S. cerevisiae pump-expressing triplex, Nile Red efflux flow cytometry; at 10 µM; stronger effect = higher value.
Assay [18] concerns the target ATP-binding cassette sub-family B member 6 (Homo sapiens) (UniProt Q9NP58). In words: ABCB6 transporter inhibitors, pilot screen, K562-ABCB6 cells, flow cytometry, validation set (AID 588550;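 active = inhibition above the screen-wide mean plus 3 SD, about 51%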;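 also: 0% = DMSO wells and 100% = benzethonium chloride 70 µM positive control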). The settings on record: K562-ABCB6 porphyrin accumulation, 1 h, at 10 µM, stronger effect = higher value.
Assay [19] in a line: promoters of myeloid differentiation in arrested cells, primary screen, cell-based, GFP/MAC1 double positive, flow cytometry, validation set (AID 588685;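 active = differentiation response of at least 50%, scaled between solvent and reference control, from cells with both markers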;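 also: compound exposure lasts four days before antibody staining and flow analysis; 0% = DMSO wells and 100% = 5 µM fulvestrant positive control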). Conditions: ER-HoxA9 marrow cells, stronger effect = higher value.

Results filed as inconclusive are left out. Calls of active or inactive are those of the source. Unless noted, no rule for the calls is given here.

Chain of Lethal factor (Bacillus anthracis) (P15917 whole entry, looked up): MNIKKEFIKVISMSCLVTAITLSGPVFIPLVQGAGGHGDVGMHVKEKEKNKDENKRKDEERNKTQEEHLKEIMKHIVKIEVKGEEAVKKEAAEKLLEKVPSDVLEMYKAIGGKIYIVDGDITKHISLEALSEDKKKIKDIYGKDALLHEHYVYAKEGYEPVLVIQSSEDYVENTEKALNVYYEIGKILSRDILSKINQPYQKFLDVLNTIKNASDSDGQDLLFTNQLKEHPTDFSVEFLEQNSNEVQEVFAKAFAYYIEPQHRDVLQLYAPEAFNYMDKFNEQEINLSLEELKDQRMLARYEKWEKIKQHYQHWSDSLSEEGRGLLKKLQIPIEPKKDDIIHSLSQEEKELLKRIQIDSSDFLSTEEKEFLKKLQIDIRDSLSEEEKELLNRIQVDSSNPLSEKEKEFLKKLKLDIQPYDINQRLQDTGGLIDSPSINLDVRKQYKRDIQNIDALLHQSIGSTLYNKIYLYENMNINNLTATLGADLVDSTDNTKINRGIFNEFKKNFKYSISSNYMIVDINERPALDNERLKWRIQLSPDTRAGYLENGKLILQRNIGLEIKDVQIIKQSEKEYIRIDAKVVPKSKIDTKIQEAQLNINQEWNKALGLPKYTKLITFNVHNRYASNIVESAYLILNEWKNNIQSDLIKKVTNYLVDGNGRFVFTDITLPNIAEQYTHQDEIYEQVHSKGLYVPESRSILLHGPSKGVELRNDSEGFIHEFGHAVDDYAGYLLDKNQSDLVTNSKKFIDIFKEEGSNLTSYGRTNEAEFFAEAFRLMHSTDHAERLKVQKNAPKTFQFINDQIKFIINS
Chain of Botulinum neurotoxin type A (Clostridium botulinum) (P0DPI0 whole entry, looked up): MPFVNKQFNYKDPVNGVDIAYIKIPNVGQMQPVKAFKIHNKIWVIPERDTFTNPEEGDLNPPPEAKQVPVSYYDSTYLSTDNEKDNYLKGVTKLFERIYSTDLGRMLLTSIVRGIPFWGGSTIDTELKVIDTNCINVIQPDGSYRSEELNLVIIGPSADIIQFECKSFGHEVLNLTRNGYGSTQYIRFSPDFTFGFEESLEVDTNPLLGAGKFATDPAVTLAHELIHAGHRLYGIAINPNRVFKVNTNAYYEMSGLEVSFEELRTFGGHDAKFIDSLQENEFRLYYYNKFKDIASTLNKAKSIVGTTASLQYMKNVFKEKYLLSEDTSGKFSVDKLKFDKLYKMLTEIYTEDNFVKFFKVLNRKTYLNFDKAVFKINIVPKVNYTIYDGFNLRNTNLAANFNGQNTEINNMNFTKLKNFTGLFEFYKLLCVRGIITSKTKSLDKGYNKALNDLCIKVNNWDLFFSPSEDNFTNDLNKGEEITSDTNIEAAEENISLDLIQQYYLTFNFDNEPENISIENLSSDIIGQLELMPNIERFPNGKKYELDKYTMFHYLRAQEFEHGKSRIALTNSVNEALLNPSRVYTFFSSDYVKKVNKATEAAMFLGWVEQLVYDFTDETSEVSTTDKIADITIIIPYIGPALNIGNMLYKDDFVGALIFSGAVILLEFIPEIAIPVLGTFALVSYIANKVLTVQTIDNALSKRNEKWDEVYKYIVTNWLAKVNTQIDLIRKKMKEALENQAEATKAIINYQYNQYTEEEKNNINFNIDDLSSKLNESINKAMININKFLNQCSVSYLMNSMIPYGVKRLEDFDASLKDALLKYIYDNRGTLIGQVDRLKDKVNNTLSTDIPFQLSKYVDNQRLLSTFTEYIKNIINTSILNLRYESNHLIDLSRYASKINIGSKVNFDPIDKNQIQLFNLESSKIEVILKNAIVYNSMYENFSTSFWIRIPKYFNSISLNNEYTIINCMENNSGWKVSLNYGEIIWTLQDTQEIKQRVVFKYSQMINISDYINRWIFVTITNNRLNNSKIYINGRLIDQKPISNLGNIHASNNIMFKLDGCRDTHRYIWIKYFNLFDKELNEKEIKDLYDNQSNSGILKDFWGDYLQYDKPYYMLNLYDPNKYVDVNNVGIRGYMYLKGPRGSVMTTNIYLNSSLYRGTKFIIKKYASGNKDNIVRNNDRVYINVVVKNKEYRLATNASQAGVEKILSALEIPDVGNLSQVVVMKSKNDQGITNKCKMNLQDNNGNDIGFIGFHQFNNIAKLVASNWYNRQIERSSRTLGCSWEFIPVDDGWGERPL
Chain of Beta-adrenergic receptor kinase 1 (Homo sapiens) (P25098 whole entry, looked up): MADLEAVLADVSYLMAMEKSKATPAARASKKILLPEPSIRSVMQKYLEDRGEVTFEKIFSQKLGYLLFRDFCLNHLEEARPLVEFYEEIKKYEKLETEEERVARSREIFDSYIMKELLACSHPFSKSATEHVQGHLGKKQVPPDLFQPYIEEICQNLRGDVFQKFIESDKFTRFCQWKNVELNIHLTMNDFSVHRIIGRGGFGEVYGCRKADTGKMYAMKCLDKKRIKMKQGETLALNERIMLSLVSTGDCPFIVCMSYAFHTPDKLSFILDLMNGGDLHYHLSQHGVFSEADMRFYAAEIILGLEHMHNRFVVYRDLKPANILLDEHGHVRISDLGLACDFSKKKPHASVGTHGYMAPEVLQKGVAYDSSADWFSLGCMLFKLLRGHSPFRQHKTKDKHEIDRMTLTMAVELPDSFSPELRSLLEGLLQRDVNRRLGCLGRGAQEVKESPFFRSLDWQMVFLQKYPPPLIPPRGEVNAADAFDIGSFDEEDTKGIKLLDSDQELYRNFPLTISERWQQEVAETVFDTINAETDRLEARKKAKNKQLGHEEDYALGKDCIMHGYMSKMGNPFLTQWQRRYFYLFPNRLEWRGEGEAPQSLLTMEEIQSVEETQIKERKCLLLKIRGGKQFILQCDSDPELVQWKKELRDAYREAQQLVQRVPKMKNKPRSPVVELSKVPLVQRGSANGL
Chain of ATP-binding cassette sub-family B member 6 (Homo sapiens) (Q9NP58 whole entry, looked up): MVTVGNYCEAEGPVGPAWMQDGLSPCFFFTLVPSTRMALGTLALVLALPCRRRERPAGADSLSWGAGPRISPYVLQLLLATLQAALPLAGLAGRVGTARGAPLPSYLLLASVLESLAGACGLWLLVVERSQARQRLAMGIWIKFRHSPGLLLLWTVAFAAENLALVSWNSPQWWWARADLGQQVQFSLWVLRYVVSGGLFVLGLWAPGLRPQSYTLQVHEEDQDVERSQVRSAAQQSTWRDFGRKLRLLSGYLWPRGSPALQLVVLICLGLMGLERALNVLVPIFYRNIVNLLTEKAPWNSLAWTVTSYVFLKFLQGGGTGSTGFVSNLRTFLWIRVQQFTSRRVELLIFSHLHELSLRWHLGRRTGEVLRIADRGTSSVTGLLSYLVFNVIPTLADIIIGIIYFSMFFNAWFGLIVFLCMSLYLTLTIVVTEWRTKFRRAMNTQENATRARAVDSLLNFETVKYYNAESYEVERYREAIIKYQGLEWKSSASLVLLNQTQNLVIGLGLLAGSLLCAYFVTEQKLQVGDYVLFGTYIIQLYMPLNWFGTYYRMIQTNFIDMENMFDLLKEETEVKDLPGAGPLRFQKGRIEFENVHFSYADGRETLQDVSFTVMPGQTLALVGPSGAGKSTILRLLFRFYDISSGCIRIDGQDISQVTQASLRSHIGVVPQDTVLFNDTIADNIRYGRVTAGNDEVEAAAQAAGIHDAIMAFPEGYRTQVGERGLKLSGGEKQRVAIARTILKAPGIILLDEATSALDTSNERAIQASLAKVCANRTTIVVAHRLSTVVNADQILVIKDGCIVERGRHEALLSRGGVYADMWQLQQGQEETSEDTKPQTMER
Chain of AP-2 complex subunit beta (Homo sapiens) (P63010 whole entry, looked up, one chain of several): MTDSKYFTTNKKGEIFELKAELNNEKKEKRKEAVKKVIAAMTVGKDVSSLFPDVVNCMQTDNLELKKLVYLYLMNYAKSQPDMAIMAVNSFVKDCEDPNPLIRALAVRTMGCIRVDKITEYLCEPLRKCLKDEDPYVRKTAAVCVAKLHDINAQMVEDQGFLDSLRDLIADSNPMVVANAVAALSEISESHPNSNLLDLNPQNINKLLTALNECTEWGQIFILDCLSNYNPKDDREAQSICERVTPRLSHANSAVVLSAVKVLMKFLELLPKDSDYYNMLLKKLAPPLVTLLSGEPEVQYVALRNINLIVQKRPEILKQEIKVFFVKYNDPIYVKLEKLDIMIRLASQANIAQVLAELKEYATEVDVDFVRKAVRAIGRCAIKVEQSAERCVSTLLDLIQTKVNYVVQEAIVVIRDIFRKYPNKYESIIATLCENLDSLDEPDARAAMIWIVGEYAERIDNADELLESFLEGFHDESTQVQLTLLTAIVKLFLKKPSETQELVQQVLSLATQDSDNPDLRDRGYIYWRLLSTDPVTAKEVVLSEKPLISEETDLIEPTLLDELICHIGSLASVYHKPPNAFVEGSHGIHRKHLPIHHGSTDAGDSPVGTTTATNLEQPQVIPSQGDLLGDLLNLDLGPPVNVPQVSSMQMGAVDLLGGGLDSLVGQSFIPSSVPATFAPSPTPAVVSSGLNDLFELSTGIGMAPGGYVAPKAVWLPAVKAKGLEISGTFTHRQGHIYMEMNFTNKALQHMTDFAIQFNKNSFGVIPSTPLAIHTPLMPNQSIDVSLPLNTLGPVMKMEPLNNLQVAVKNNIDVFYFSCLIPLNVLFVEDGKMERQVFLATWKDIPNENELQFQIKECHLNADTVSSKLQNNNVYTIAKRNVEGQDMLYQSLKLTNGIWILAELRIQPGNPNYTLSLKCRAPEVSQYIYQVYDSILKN
Chain of Beta-2 adrenergic receptor (Homo sapiens) (P07550 whole entry, looked up): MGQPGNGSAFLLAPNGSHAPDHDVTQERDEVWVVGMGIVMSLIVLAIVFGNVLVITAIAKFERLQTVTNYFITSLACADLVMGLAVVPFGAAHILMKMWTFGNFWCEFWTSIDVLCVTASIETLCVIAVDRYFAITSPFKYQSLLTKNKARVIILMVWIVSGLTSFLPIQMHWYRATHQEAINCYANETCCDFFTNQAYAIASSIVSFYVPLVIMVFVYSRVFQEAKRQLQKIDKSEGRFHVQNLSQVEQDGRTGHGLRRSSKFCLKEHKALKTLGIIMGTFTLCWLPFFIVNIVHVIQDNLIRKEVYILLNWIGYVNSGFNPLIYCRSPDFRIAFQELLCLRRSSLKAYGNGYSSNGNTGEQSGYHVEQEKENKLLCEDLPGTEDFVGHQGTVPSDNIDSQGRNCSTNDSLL

`CC(C)(C)C(O)C(Oc1ccc(Cl)cc1)n1cncn1` (stereo not given): the percent of DMSO control GFP in [1] is 105% (inactive). In addition, the GFP response vs DMSO in [2] was 107% (inactive); in assay [4], 121% (inactive). The percent response of DMSO control in assay [3] was 106% (inactive). The GFP response, % of DMSO in assay [5] was 115% (inactive). Also, the double positive events in assay [6] came to 62%. The vesicle binding response in [6] is 218% (inactive). Besides, the inhibition in assay [7] was 1.44% (inactive); in assay [11], 7.17% (inactive); in assay [14], -0.4% (inactive); in assay [15] it was 0% (inactive); in assay [16], -4.4% (inactive); in [18], 4% (inactive). Also, the superoxide response (% of plate) in [8] is 277% (inactive). Further, in assay [9], the aptamer binding inhibition was 2% (inactive). Besides, the response was -29.1% (inactive) in assay [10] and -0.61% (inactive) in [12]. In addition, the binding (% of control) in [13] was 100% (inactive). Further, the efflux inhibition (fraction of control) in [17] was -0.04 (inactive). The differentiation response in assay [19] is 6.83% (inactive).
Consider `C[N+]1(C)[C@@H]2CC[C@H]1CC(OC(=O)C(CO)c1ccccc1)C2` (stereo not given in full), for which the percent of DMSO control GFP in assay [1] is 105% (inactive). The GFP response vs DMSO is 96.3% (inactive) in assay [2] and 113% (inactive) in assay [4]. For the same molecule, the percent response of DMSO control in assay [3] was 105% (inactive). In [5], the GFP response, % of DMSO was 110% (inactive). The same molecule had a double positive events in assay [6] of 64.9%. Further, the vesicle binding response in assay [6] is 7000% (inactive). The inhibition is -14.1% (inactive) in [7]; -5.05% (inactive) in assay [11]; 3.3% (inactive) in assay [14]; -0.2% (inactive) in [15]; -4.9% (inactive) in [16]; 7% (inactive) in assay [18]. The superoxide response (% of plate) in assay [8] is 91% (inactive). Moreover, the aptamer binding inhibition in assay [9] is 1% (inactive). Also, the response in assay [10] is -8.13% (inactive); in assay [12], 0.35% (inactive). The binding (% of control) in assay [13] was 98% (inactive). For the same molecule, the efflux inhibition (fraction of control) in assay [17] was -0.1 (inactive). Further, in assay [19], the differentiation response was -15.2% (inactive).
`CN1C[C@H](CNC(=O)OCc2ccccc2)C[C@@H]2c3cccc4c3c(cn4C)C[C@H]21`: in assay [1], the percent of DMSO control GFP is 103% (inactive). The GFP response vs DMSO in [2] was 101% (inactive); in assay [4] it was 104% (inactive). In assay [3], the percent response of DMSO control was 99% (inactive). In addition, the GFP response, % of DMSO in assay [5] is 108% (inactive). In [6], this molecule had a double positive events of 63.3%. For the same molecule, in [6], the vesicle binding response was 365% (inactive). The inhibition in assay [7] was -34.3% (inactive); in [11] it was -6.87% (inactive); in assay [14], -0.5% (inactive); in [15] it was 1.5% (inactive); in assay [16] it was -7.6% (inactive); in assay [18] it was -29% (inactive). In addition, the superoxide response (% of plate) in assay [8] is 125% (inactive). For the same molecule, the aptamer binding inhibition in assay [9] was -1% (inactive). Further, the response in assay [10] was 13.7% (inactive); in assay [12], -0.08% (inactive). Further, in assay [13], the binding (% of control) was 110% (inactive). Besides, the efflux inhibition (fraction of control) in assay [17] is 0.04 (inactive). Besides, the differentiation response in [19] is -6.96% (inactive).
Regarding `CCCC[N+]1(C)[C@@H]2CC(OC(=O)[C@H](CO)c3ccccc3)C[C@H]1[C@@H]1O[C@@H]12` (stereo not given in full), in assay [1], the percent of DMSO control GFP was 107% (inactive). The figures for the GFP response vs DMSO in [2] and in [4] were 109% (inactive) and 112% (inactive), respectively. Moreover, in [3], the percent response of DMSO control was 106% (inactive). In addition, the GFP response, % of DMSO in assay [5] was 111% (inactive). This molecule returned a double positive events in assay [6] of 59.9%. Also, the vesicle binding response in assay [6] was 150% (inactive). For the same molecule, the inhibition in assay [7] was -15.8% (inactive); in assay [11] it was 0.96% (inactive); in assay [14], 1.1% (inactive); in assay [15] it was 0.2% (inactive); in [16] it was -5.3% (inactive); in assay [18], 28% (inactive). The superoxide response (% of plate) in [8] was 97.4% (inactive). For the same molecule, the aptamer binding inhibition in assay [9] is 4% (inactive). The response in assay [10] was -2.08% (inactive); in assay [12], -3.56% (inactive). Further, the binding (% of control) in assay [13] was 96.4% (inactive). For the same molecule, in [17], the efflux inhibition (fraction of control) is 0.3 (inactive). Further, the differentiation response in assay [19] was 13% (inactive).

One may read the inhibition as the relative decrease from the control value, in per cent.
